What was measured:
[1] = target: Glycogen synthase kinase-3 alpha (Homo sapiens) (UniProt P49840); details: at 1 µM
[2] = target: Glycogen synthase kinase-3 alpha (Homo sapiens) (UniProt P49840); details: at 10 µM
[3] = target: Tyrosine-protein kinase HCK (Homo sapiens) (UniProt P08631); details: at 1 µM
[4] = target: Tyrosine-protein kinase HCK (Homo sapiens) (UniProt P08631); details: at 10 µM
[5] = target: Insulin-like growth factor 1 receptor (Homo sapiens) (UniProt P08069); details: at 1 µM
Chain of Insulin-like growth factor 1 receptor (Homo sapiens) (P08069 31-736 limits assumed): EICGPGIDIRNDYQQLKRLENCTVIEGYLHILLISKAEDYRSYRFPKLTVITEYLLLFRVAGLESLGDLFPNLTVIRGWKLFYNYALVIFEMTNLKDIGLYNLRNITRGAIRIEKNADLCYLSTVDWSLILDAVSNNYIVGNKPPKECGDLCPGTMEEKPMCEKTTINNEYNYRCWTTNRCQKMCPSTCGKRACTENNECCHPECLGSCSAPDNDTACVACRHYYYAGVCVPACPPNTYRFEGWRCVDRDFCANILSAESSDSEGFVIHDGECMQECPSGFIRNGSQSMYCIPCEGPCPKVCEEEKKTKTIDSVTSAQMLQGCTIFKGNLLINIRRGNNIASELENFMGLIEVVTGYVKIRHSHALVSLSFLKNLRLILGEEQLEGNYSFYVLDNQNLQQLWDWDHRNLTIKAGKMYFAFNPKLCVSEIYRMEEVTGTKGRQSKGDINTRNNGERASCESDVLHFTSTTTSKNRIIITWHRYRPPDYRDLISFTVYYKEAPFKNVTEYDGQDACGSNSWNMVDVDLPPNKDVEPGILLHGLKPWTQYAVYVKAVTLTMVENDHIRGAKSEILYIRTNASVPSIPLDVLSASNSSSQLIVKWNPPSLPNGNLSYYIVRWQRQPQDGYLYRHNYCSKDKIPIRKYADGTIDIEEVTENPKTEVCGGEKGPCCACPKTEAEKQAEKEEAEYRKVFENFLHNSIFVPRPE
Chain of Insulin-like growth factor 1 receptor (Homo sapiens) (P08069 741-1367 limits assumed): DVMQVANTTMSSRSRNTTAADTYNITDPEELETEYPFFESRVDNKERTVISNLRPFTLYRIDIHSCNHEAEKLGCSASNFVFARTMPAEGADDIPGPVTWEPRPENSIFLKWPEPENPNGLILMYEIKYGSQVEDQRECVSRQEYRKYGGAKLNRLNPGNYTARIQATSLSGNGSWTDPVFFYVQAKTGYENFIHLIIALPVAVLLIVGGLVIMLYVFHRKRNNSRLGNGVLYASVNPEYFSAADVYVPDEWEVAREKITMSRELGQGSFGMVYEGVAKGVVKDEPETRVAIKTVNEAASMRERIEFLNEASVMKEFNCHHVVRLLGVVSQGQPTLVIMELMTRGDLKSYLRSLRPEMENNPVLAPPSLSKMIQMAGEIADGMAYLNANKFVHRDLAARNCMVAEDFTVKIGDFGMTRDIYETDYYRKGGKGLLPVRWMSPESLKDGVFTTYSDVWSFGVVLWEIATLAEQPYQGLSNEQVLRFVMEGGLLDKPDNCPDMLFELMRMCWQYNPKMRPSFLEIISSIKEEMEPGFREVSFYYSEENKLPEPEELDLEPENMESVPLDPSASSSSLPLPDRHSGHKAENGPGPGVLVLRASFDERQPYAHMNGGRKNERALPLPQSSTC

[6] = target: Glycogen synthase kinase-3 beta (Homo sapiens) (UniProt P49841); details: at 10 µM
Chain of Glycogen synthase kinase-3 beta (Homo sapiens) (P49841 whole entry, looked up): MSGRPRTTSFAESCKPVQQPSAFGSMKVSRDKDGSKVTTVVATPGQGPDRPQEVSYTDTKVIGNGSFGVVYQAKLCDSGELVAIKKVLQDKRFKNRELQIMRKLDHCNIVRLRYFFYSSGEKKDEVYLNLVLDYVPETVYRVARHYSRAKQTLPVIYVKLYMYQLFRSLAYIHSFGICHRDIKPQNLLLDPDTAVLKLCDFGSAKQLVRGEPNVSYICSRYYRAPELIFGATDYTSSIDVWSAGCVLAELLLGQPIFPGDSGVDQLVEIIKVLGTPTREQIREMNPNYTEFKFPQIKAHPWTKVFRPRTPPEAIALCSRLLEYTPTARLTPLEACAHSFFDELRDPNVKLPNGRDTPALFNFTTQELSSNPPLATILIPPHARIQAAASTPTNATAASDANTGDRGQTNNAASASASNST

[7] = target: Insulin-like growth factor 1 receptor (Homo sapiens) (UniProt P08069); details: at 10 µM
[8] = target: Glycogen synthase kinase-3 beta (Homo sapiens) (UniProt P49841); details: at 1 µM
[9] = target: Tyrosine-protein kinase HCK (Homo sapiens) (UniProt P08631); details: at 1 µM; remark: listed apart in the source
[10] = target: Tyrosine-protein kinase HCK (Homo sapiens) (UniProt P08631); details: at 10 µM; remark: listed apart in the source
[11] = target: T1, Protein kinase C zeta type (Homo sapiens) (UniProt Q05513); details: at 10 µM
T1 sequence (whole entry): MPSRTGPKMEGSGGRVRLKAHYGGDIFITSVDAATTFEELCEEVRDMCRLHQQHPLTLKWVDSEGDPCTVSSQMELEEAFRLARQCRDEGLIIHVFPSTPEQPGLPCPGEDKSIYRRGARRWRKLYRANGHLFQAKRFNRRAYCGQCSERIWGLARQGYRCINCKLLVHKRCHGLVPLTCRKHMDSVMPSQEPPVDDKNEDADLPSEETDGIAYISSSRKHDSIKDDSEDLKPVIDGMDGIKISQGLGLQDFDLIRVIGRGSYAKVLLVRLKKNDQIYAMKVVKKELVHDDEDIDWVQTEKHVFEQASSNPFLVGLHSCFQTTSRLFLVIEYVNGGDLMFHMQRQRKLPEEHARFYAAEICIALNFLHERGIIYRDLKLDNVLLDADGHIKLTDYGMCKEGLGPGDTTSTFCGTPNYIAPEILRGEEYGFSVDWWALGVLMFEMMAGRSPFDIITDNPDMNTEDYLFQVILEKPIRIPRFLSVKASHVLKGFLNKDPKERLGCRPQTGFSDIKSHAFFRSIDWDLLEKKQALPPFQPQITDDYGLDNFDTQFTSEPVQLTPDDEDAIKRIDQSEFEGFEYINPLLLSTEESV

[12] = target: T2, Serine/threonine-protein kinase haspin (Homo sapiens) (UniProt Q8TF76); details: at 1 µM
T2 sequence (whole entry): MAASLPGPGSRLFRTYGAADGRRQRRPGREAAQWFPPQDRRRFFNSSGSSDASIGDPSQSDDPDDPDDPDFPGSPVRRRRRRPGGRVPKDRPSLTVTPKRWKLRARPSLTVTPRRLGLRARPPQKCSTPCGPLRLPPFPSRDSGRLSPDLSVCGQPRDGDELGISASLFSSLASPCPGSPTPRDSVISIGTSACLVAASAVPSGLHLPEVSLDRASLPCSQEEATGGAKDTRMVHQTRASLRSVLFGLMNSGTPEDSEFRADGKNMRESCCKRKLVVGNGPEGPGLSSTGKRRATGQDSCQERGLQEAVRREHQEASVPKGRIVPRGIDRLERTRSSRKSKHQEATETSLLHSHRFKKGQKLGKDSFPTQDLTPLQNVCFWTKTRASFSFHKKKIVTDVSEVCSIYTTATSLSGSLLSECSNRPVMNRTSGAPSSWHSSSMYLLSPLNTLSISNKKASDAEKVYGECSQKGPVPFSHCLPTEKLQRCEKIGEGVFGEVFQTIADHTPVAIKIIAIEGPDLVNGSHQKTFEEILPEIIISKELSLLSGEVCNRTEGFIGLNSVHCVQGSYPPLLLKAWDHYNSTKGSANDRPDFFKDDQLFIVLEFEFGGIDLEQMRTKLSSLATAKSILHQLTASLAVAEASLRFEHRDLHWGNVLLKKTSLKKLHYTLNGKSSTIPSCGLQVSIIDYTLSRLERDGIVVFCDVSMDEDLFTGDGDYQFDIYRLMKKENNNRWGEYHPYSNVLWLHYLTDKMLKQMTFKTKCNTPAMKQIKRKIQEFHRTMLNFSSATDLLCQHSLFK

[13] = target: T2, Serine/threonine-protein kinase haspin (Homo sapiens); details: at 10 µM
[14] = target: Homeodomain-interacting protein kinase 1 (Homo sapiens) (UniProt Q86Z02); details: at 10 µM
Chain of Homeodomain-interacting protein kinase 1 (Homo sapiens) (Q86Z02 whole entry, looked up): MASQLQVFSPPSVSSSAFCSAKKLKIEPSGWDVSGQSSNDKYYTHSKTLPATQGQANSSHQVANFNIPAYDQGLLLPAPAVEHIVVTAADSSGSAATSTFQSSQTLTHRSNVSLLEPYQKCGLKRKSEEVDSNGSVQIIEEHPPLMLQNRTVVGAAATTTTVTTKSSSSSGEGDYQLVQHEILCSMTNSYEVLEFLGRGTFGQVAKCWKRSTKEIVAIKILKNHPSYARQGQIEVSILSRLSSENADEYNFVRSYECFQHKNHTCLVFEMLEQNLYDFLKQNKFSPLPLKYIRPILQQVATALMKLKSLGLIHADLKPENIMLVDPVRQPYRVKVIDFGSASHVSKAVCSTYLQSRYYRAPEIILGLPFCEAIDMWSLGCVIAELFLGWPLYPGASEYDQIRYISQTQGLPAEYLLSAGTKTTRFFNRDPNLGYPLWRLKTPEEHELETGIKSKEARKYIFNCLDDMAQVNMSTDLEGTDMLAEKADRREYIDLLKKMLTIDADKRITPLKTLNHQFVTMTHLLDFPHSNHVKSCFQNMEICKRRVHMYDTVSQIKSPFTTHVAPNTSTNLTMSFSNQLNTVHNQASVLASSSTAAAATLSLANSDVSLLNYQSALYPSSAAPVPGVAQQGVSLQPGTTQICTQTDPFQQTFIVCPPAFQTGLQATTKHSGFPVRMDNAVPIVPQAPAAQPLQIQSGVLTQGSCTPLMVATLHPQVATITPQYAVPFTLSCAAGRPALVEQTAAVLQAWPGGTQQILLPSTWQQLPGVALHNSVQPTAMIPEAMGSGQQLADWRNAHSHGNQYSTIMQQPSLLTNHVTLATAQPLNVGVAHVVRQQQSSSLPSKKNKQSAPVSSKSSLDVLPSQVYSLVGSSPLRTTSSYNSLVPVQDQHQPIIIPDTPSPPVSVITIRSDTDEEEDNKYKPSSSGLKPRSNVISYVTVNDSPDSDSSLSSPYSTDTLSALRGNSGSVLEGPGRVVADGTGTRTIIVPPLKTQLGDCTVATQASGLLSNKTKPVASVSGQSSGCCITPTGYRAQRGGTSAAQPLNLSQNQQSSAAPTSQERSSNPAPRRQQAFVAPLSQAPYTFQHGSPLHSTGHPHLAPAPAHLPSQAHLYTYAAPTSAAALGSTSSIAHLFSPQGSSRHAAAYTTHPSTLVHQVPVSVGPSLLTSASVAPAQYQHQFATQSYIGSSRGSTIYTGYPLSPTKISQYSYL

[15] = target: Homeodomain-interacting protein kinase 2 (Homo sapiens) (UniProt Q9H2X6); details: at 10 µM
Chain of Homeodomain-interacting protein kinase 2 (Homo sapiens) (Q9H2X6 whole entry, looked up): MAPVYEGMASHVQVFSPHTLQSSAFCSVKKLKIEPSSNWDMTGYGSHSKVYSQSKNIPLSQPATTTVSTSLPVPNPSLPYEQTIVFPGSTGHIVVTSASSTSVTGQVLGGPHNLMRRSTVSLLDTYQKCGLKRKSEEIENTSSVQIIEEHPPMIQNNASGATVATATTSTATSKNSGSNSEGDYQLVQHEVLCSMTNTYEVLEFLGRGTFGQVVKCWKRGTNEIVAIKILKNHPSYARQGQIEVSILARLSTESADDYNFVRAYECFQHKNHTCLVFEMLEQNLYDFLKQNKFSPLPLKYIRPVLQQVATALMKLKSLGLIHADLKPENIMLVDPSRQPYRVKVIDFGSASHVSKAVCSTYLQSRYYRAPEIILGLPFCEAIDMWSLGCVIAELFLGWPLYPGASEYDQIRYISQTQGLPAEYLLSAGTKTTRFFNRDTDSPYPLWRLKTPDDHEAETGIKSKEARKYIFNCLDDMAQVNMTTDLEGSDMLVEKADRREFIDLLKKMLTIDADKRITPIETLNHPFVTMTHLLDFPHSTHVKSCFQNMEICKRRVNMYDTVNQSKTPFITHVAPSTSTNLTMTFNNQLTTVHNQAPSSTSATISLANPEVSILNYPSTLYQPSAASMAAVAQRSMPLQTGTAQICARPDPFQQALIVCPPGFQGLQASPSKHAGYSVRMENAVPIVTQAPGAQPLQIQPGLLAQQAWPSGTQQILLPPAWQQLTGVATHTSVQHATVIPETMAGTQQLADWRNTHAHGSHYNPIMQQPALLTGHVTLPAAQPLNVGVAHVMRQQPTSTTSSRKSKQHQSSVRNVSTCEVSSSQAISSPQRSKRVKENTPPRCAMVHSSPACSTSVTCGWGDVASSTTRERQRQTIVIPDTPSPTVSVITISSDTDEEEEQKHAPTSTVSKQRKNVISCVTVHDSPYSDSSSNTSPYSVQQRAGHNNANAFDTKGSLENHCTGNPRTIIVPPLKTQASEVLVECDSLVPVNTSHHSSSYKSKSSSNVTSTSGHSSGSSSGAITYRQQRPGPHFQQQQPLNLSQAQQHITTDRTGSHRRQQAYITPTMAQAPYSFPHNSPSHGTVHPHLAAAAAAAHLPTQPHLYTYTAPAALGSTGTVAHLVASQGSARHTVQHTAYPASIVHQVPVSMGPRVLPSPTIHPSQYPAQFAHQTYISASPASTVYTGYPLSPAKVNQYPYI

[16] = target: Homeodomain-interacting protein kinase 2 (Homo sapiens) (UniProt Q9H2X6); details: at 1 µM
[17] = target: Homeodomain-interacting protein kinase 1 (Homo sapiens) (UniProt Q86Z02); details: at 1 µM
[18] = target: T3, Rhodopsin kinase GRK7 (Homo sapiens) (UniProt Q8WTQ7); details: at 10 µM
T3 sequence (whole entry): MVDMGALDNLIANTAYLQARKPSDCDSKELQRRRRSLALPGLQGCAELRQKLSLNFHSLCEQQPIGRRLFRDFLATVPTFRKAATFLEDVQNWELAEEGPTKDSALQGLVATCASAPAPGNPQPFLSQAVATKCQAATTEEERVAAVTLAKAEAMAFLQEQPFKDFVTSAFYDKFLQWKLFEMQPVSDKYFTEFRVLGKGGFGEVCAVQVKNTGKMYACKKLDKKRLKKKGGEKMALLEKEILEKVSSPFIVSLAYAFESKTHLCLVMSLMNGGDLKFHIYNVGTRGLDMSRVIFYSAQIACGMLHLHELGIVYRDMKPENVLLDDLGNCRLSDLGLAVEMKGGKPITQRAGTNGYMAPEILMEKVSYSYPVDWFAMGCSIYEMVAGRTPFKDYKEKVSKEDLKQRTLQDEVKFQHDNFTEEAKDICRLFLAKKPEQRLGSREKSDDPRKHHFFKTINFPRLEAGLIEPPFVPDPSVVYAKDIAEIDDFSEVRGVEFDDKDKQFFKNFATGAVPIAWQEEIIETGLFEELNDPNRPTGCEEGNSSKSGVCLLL

[19] = target: Homeodomain-interacting protein kinase 3 (Homo sapiens) (UniProt Q9H422); details: at 1 µM
[20] = target: Homeodomain-interacting protein kinase 3 (Homo sapiens) (UniProt Q9H422); details: at 10 µM

Chain of Glycogen synthase kinase-3 alpha (Homo sapiens) (P49840 2-483 limits assumed): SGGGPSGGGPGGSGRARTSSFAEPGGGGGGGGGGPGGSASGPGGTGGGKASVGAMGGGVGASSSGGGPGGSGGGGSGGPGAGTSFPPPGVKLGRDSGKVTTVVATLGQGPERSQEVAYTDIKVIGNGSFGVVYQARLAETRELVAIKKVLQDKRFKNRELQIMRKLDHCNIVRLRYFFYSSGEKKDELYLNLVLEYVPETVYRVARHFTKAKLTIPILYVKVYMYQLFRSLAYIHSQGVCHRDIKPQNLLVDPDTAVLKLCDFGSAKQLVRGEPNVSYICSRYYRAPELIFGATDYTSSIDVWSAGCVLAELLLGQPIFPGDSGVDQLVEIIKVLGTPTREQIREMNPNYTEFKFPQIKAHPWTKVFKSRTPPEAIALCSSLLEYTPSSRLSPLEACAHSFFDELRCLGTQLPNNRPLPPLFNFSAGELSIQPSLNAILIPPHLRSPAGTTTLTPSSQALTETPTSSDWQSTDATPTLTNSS

O=C(Nc1ccc(Cl)cc1)c1ccccc1NCc1ccncc1
residual activity [1]: 118%
residual activity [2]: 130%
residual activity [3]: 80%
residual activity [4]: 38%
residual activity [5]: 125%

COc1ccc(COc2ccc(Cc3cnc(N)nc3N)cc2OC)cc1
residual activity [1]: 120%
residual activity [2]: 119%
residual activity [6]: 80%
residual activity [4]: 65%
residual activity [5]: 128%
residual activity [7]: 133%

COc1ccc(CNC(=O)Nc2ncc([N+](=O)[O-])s2)cc1
residual activity [8]: 28%
residual activity [6]: 14%
residual activity [3]: 13%
residual activity [4]: 12%
residual activity [9]: 52%
residual activity [10]: 54%
residual activity [7]: 123%
residual activity [11]: 105%

NC(=O)c1cccc(-c2cc(Nc3ccc(OC(F)(F)F)cc3)ncn2)c1
residual activity [1]: 98%
residual activity [2]: 82%
residual activity [6]: 64%
residual activity [12]: 84%
residual activity [13]: 65%

Nc1nccc(-c2c(-c3ccc(F)cc3)ncn2C2CCNCC2)n1
residual activity [6]: 64%
residual activity [14]: 82%
residual activity [15]: 62%
residual activity [12]: 54%
residual activity [13]: 36%
residual activity [4]: 53%
residual activity [10]: 43%
residual activity [7]: 120%

O=C1Cc2c([nH]c3ccc(Br)cc23)-c2ccccc2N1
residual activity [8]: 8%
residual activity [6]: 7%
residual activity [14]: 90%
residual activity [16]: 98%
residual activity [15]: 64%
residual activity [12]: 60%
residual activity [13]: 44%
residual activity [4]: 28%
residual activity [7]: 141%
residual activity [11]: 92%

O=C1NC(=O)C(c2cn(CCCO)c3ncccc23)=C1c1cnccn1
residual activity [1]: 6%
residual activity [2]: 3%
residual activity [8]: 34%
residual activity [6]: 10%
residual activity [17]: 93%
residual activity [14]: 93%
residual activity [16]: 56%
residual activity [15]: 52%
residual activity [12]: 69%
residual activity [13]: 55%
residual activity [3]: 66%
residual activity [4]: 48%
residual activity [9]: 95%
residual activity [10]: 96%
residual activity [5]: 138%
residual activity [7]: 124%

NCCNc1ncc(C(N)=O)c(Nc2cccc(C(F)(F)F)c2)n1
residual activity [6]: 26%
residual activity [12]: 44%
residual activity [13]: 7%
residual activity [3]: 78%
residual activity [4]: 22%
residual activity [9]: 64%
residual activity [10]: 14%
residual activity [5]: 127%
residual activity [11]: 112%

O=S(=O)(NCCNC/C=C/c1ccc(Br)cc1)c1cccc2cnccc12
residual activity [18]: 58%
residual activity [12]: 7%
residual activity [13]: 0%
residual activity [4]: 72%
residual activity [11]: 78%

CCOC(=O)c1c(C)[nH]c(/C=C2\C(=O)Nc3ccccc32)c1C
residual activity [2]: 129%
residual activity [8]: 99%
residual activity [6]: 80%
residual activity [3]: 77%
residual activity [4]: 74%
residual activity [9]: 93%
residual activity [10]: 97%
residual activity [5]: 119%

Cn1sc(=O)n(Cc2ccccc2)c1=O
residual activity [18]: 77%
residual activity [16]: 94%
residual activity [15]: 94%
residual activity [12]: 77%
residual activity [3]: 75%
residual activity [4]: 64%
residual activity [9]: 89%
residual activity [10]: 90%
residual activity [5]: 93%

COc1ccc(Cl)cc1NC(=O)Nc1cc(C)nc2ccccc12
residual activity [18]: 88%
residual activity [17]: 97%
residual activity [16]: 98%
residual activity [15]: 87%
residual activity [19]: 99%
residual activity [20]: 98%
residual activity [3]: 93%
residual activity [4]: 53%
residual activity [9]: 100%
residual activity [10]: 98%
residual activity [5]: 147%

— ChEMBL document CHEMBL2218924, “A broad activity screen in support of a chemogenomic map for kinase signalling research and drug discovery” (Biochem J, 2013)
